Data as given in PubChem BioAssay (EPA / NIEHS).
Several values for one entry are separate records, joined by “and”; a condition that tells them apart may be missing. Equal entries are not always repeated. More than one record can exist for a structure, and the calls need not agree. Activity calls are given as the source filed them. Rule for the calls: active = hit-call score of the fitted dose curve at least 0.9, where 1 is the maximum; inactive = score below 0.9.

What was measured:
[1] = BSK_hDFCGF_SRB: Viability Assessment in the BioMAP Diversity Plus: hDFCGF Assay (AID 2283061); conditions: primary human foreskin fibroblasts;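 note: cells exposed to compound for 24 h before the read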
Outline: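 Viability was read as total protein: after 10% TCA fixation, wells were stained with 0.1% sulforhodamine B and read at 560 nm. Primary human foreskin fibroblasts were dosed for 24 h, with bidirectional fitting versus DMSO.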

[2] = read-out: TIMP metallopeptidase inhibitor 1 (TIMP1), TIMP1 (gene 7076); assay: BSK_hDFCGF_TIMP1: BioMAP Diversity Plus: hDFCGF Assay for TIMP metallopeptidase inhibitor 1 (TIMP1) Biomarker Activity (AID 2283062); conditions: primary human foreskin fibroblasts; actives raise or lower the signal
Outline: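 TIMP-1 measured by ELISA 24 h after chemical dosing of primary human skin fibroblasts, with gain or loss fitted relative to DMSO. Parallel SRB staining (560 nm) monitored overt cytotoxicity.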

[3] = read-out: Monokine induced gamma interferon (MIG), CXCL9 (gene 4283); assay: BSK_hDFCGF_MIG: BioMAP Diversity Plus: hDFCGF Assay for Monokine induced gamma interferon (MIG) Biomarker Activity (AID 2283063); conditions: primary human foreskin fibroblasts; actives raise or lower the signal
Outline: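 Human primary foreskin fibroblasts in the hDFCGF system, exposed to test chemical for 24 h; MIG measured by ELISA. Bidirectional curve fitting against DMSO negative control as activity baseline.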

[4] = read-out: Vascular cell adhesion molecule 1 (VCAM1), VCAM1 (gene 7412); assay: BSK_hDFCGF_VCAM1: BioMAP Diversity Plus: hDFCGF Assay for Vascular cell adhesion molecule 1 (VCAM1) Biomarker Activity (AID 2283065); conditions: primary human foreskin fibroblasts; actives raise or lower the signal;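 for AC50: VCAM-1 protein level quantified by ELISA after 24 h chemical exposure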
Outline: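 ELISA readout of VCAM-1 on human dermal fibroblast primary cultures, 24 h after chemical exposure. Gain or loss of signal fitted in both directions against DMSO baseline.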

[5] = read-out: Plasminogen activator inhibitor-1 (PAI1), SERPINE1 (gene 5054); assay: BSK_hDFCGF_PAI1: BioMAP Diversity Plus: hDFCGF Assay for Plasminogen activator inhibitor-1 (PAI1) Biomarker Activity (AID 2283066); conditions: primary human foreskin fibroblasts; actives raise or lower the signal
Outline: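 Human skin fibroblast cultures receive chemical for 24 h before PAI-1 is measured by ELISA; signal changes are fitted bidirectionally against DMSO-treated wells.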

[6] = read-out: Intercellular Adhesion Molecule 1 (ICAM1), ICAM1 (gene 3383); assay: BSK_KF3CT_ICAM1: BioMAP Diversity Plus: KF3CT Assay for Intercellular Adhesion Molecule 1 (ICAM1) Biomarker Activity (AID 2283067); conditions: primary human keratinocytes with fibroblasts; actives raise or lower the signal
Outline: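 Cell-surface ICAM-1 was measured by ELISA 24 h after dosing primary human skin keratinocytes co-cultured with fibroblasts. Parallel SRB staining tracked overt cytotoxicity. Gain or loss of signal was fitted relative to DMSO.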

[7] = read-out: Interferon-gamma inducible Protein 10 (IP10), CXCL10 (gene 3627); assay: BSK_KF3CT_IP10: BioMAP Diversity Plus: KF3CT Assay for Interferon-gamma inducible Protein 10 (IP10) Biomarker Activity (AID 2283068); conditions: primary human keratinocytes with fibroblasts; actives raise or lower the signal
Outline: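 KF3CT co-culture (keratinocytes + foreskin fibroblasts), 24 h compound, IP-10 by ELISA; bidirectional fit vs DMSO baseline.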

[8] = BSK_KF3CT_SRB: Viability Assessment in the BioMAP Diversity Plus: KF3CT Assay (AID 2283069); conditions: primary human keratinocytes with fibroblasts;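 note: total protein by sulforhodamine B staining as a cytotoxicity measure; read 24 h after compound addition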
Outline: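 Cytotoxicity was gauged by SRB staining (0.1% SRB, 10% TCA fixation, 560 nm) of parallel cultures at 24 h. The cells were primary human skin keratinocytes co-cultured with fibroblasts, and activity was fitted in both directions against DMSO.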

[9] = read-out: Interleukin-1 alpha (IL1a), IL1A (gene 3552); assay: BSK_KF3CT_IL1a: BioMAP Diversity Plus: KF3CT Assay for Interleukin-1 alpha (IL1a) Biomarker Activity (AID 2283070); conditions: primary human keratinocytes with fibroblasts; actives raise or lower the signal
Outline: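 IL-1a was detected by ELISA 24 h after chemical treatment of a co-culture of human skin keratinocytes and foreskin fibroblasts. Gain or loss of signal was fitted against the DMSO baseline.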

[10] = read-out: TIMP metallopeptidase inhibitor 2 (TIMP2), TIMP2 (gene 7077); assay: BSK_KF3CT_TIMP2: BioMAP Diversity Plus: KF3CT Assay for TIMP metallopeptidase inhibitor 2 (TIMP2) Biomarker Activity (AID 2283071); conditions: primary human keratinocytes with fibroblasts; actives raise or lower the signal
Outline: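 Measurements come from ELISA detection of TIMP-2 at 24 hours in a dosed human keratinocyte and foreskin fibroblast co-culture. DMSO serves as negative control and baseline.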

[11] = read-out: C-C motif chemokine 2 (Homo sapiens) (UniProt P13500); assay: BSK_KF3CT_MCP1: BioMAP Diversity Plus: KF3CT Assay for Monocyte Chemoattractant Protein 1 (MCP1/CCL2) Biomarker Activity (AID 2283073); conditions: primary human keratinocytes with fibroblasts; actives raise or lower the signal
Outline: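 ELISA read-out of MCP-1, 24 h post-dose, in primary human skin keratinocytes co-cultured with fibroblasts. Parallel SRB staining monitors cytotoxicity; changes fitted both directions relative to DMSO.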

[12] = read-out: Matrix Metallopeptidase 9 (MMP9), MMP9 (gene 4318); assay: BSK_KF3CT_MMP9: BioMAP Diversity Plus: KF3CT Assay for Matrix Metallopeptidase 9 (MMP9) Biomarker Activity (AID 2283074); conditions: primary human keratinocytes with fibroblasts; actives raise or lower the signal
Outline: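 MMP-9 quantified by ELISA after 24 h chemical treatment of primary human skin keratinocyte/fibroblast co-cultures; gain or loss fitted against DMSO, with parallel SRB staining (0.1% SRB, 560 nm) for overt cytotoxicity.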

[13] = read-out: urokinase plasminogen activator (uPA), PLAU (gene 5328); assay: BSK_KF3CT_uPA: BioMAP Diversity Plus: KF3CT Assay for urokinase plasminogen activator (uPA) Biomarker Activity (AID 2283075); conditions: primary human keratinocytes with fibroblasts; actives raise or lower the signal
Outline: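 ELISA read-out of uPA 24 h after dosing human skin keratinocytes co-cultured with foreskin fibroblasts. Signal change fitted both ways relative to DMSO; sulforhodamine B on parallel cultures marks overt cytotoxicity.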

CD40, CD40 (gene 958) = assay: BSK_LPS_CD40: BioMAP Diversity Plus: LPS Assay for CD40 Biomarker Activity (AID 2283076); conditions: primary human HUVEC with PBMC; actives raise or lower the signal
Outline: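 In the LPS system of human endothelial cells with peripheral blood mononuclear cells, CD40 levels were read by ELISA 24 h post-treatment. Signal changes in either direction were fitted against the DMSO baseline, with parallel SRB protein staining.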

[14] = read-out: E-selectin (Homo sapiens) (UniProt P16581); assay: BSK_LPS_Eselectin: BioMAP Diversity Plus: LPS Assay for Eselectin Biomarker Activity (AID 2283077); conditions: primary human HUVEC with PBMC; actives raise or lower the signal
Outline: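 E-selectin ELISA on LPS-stimulated endothelial cell/PBMC co-cultures, read 24 h post-treatment; gains and losses fitted against DMSO. Parallel SRB staining (0.1% SRB after 10% TCA fixation, 560 nm) flags overt cytotoxicity.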

[15] = read-out: Interleukin-8 (IL8), CXCL8 (gene 3576); assay: BSK_LPS_IL8: BioMAP Diversity Plus: LPS Assay for Interleukin-8 (IL8) Biomarker Activity (AID 2283078); conditions: primary human HUVEC with PBMC; actives raise or lower the signal
Outline: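 ELISA read-out of IL-8 after 24 h chemical treatment of LPS-activated endothelial/PBMC human primary co-cultures. Changes either up or down relative to DMSO; overt cytotoxicity checked by sulforhodamine B staining in parallel wells.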

[16] = BSK_LPS_SRB: Viability Assessment in the BioMAP Diversity Plus: LPS Assay (AID 2283079); conditions: primary human HUVEC with PBMC;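 note: total protein by sulforhodamine B absorbance as a cytotoxicity measure; measured one day after compound addition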
Outline: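 SRB viability endpoint: cells fixed with 10% TCA, stained with 0.1% SRB, read at 560 nm, 24 h post-dose. HUVEC/PBMC co-culture; signal change in either direction scored relative to DMSO.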

[17] = read-out: Interleukin-1 alpha (IL1a), IL1A (gene 3552); assay: BSK_LPS_IL1a: BioMAP Diversity Plus: LPS Assay for Interleukin-1 alpha (IL1a) Biomarker Activity (AID 2283080); conditions: primary human HUVEC with PBMC; actives raise or lower the signal
Outline: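 Readout is IL-1a level by ELISA, 24 h post-dose, fitted as gain or loss relative to DMSO. System: LPS-activated human primary co-culture of vascular endothelium and peripheral blood mononuclear cells, with parallel SRB total-protein cytotoxicity.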

[18] = read-out: Transforming growth factor beta 1 (TGFb1), TGFB1 (gene 7040); assay: BSK_KF3CT_TGFb1: BioMAP Diversity Plus: KF3CT Assay for Transforming growth factor beta 1 (TGFb1) Biomarker Activity (AID 2283072); conditions: primary human keratinocytes with fibroblasts; actives raise or lower the signal
Outline: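 TGF-b1 ELISA on a 24 h dosed co-culture of human keratinocytes and foreskin fibroblasts; cytotoxicity tracked in parallel cultures by SRB staining.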

[19] = read-out: Matrix Metallopeptidase 1 (MMP1), MMP1 (gene 4312); assay: BSK_hDFCGF_MMP1: BioMAP Diversity Plus: hDFCGF Assay for Matrix Metallopeptidase 1 (MMP1) Biomarker Activity (AID 2283064); conditions: primary human foreskin fibroblasts; actives raise or lower the signal
Outline: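 MMP1 levels quantified by ELISA 24 h after dosing human dermal fibroblast cultures, with parallel SRB total-protein staining for overt cytotoxicity. Data fitted in both directions against DMSO baseline.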

Measured: AC50

Chain of E-selectin (Homo sapiens) (P16581 whole entry, looked up): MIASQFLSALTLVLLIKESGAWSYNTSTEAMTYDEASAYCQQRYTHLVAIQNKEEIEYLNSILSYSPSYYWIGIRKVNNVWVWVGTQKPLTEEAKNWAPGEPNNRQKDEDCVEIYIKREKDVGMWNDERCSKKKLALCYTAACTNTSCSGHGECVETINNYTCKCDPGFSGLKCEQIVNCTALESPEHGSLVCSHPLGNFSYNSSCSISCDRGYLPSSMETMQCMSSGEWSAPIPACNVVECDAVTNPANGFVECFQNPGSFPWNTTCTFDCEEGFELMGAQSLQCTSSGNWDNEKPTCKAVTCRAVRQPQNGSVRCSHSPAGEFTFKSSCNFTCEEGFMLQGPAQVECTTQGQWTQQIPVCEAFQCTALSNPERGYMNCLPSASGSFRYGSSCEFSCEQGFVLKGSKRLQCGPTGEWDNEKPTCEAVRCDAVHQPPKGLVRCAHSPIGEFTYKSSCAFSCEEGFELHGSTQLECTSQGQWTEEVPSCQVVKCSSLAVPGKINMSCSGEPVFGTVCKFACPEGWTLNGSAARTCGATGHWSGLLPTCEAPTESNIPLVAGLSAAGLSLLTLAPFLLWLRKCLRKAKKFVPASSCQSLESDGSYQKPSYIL

FC(F)(F)C(F)(F)C(F)(F)C(F)(F)C(F)(F)C(F)(F)I
inactive: [1] | [2] | [3] | [4] | [5] | [6] | [7] | [8] | [9] | [10] | [11] | [12] | [13] | CD40, CD40 (gene 958) | [14] | [15] | [16] | [17]
active: [4] 48.3 µM

O=C(O)c1cccc(C[C@@H]2COc3ccc(OCc4nc5cc(F)ccc5s4)cc3[C@@H]2O)c1
not listed: [19]
inactive: all other assays above

Cc1ccc(S(=O)(=O)NC(=O)NN2CCCCCC2)cc1
inactive: all assays above

OC(O)(C(F)C(O)(O)C(F)(F)F)C(F)(F)F
active: [3] 30 µM and 36.3 µM | [4] 1.12 µM and 13 µM
not listed: [18]
inactive: all other assays above

OCc1ccccc1
not listed: [19]
inactive: all other assays above

c1ccc2c(c1)-c1cccc3c1c-2cc1ccccc13
not listed: [19]
inactive: all other assays above

CCCCCCCC/C=C\CCCCCCCC(=O)OC[C@@H](O)[C@H]1OC[C@H](O)[C@H]1O
not listed: [19]
inactive: all other assays above
